Data from the supplement of paper PMC6555819.

Tests used:
Assay in all cases: PBM binding z-score (relative to random genomic background probes); higher = stronger binding; sequences stand for … in GC…GCGATTGACAGCGTAGAATGAAGG
[1] = system: FXR:RXRa (NR concentration 270 nM, RXRa partner concentration 90 nM)
Outline: (§1)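 The probes on custom Agilent 4×180K protein-binding microarrays were double-stranded, with 34-nt variable regions bearing direct-repeat seeds, single-nucleotide variants, half-site ablations and random human genomic background sequences. Incubation lasted 1 h with ligand-free nuclear receptor dimers in PBS pH 7.4, 2% milk, 0.02% Triton X-100, 1 mM DTT, 0.2 mg/mL BSA and 0.4 mg/ml salmon testes DNA. Antibodies against each partner (one per run) detected bound dimers, and fluorescence scans were regression-normalized. Binding z-scores take the random background probes as reference.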

[2] = system: LXRa:RXRa (NR concentration 270 nM, RXRa partner concentration 90 nM)
Outline: as §1

[3] = system: LXRa homodimer (NR concentration 270 nM)
Outline: as §1

[4] = system: LXRb:RXRa (NR concentration 270 nM, RXRa partner concentration 90 nM)
Outline: as §1

[5] = system: LXRb homodimer (NR concentration 270 nM)
Outline: as §1

[6] = system: PPARa:RXRa (NR concentration 270 nM, RXRa partner concentration 90 nM)
Outline: as §1

[7] = system: PPARg:RXRa (NR concentration 180 nM, RXRa partner concentration 90 nM)
Outline: as §1

[8] = system: PPARg:RXRa 270nM:90nM, anti-RXR (NR concentration 270 nM, RXRa partner concentration 90 nM)
Outline: as §1

[9] = system: PPARg:RXRa 30nM:10nM, anti-RXR (NR concentration 30 nM, RXRa partner concentration 10 nM)
Outline: as §1

[10] = system: PPARg:RXRa 90nM:30nM, anti-RXR (NR concentration 90 nM, RXRa partner concentration 30 nM)
Outline: as §1

[11] = system: PPARg:RXRa DBDmut IVT, anti-RXR (DBD mutation: RXRa K156A/R161A, NR concentration 270 nM, RXRa partner concentration 90 nM)
Outline: as §1

[12] = system: PPARg:RXRa IVT, anti-PPARg (NR concentration 270 nM, RXRa partner concentration 90 nM)
Outline: as §1

[13] = system: PPARg DBDmut:RXRa IVT, anti-PPARg (DBD mutation: PPARg1 K132A/R137A, NR concentration 270 nM, RXRa partner concentration 90 nM)
Outline: as §1

[14] = system: PPARg DBDmut IVT, anti-PPARg (DBD mutation: PPARg1 K132A/R137A, NR concentration 270 nM)
Outline: as §1

[15] = system: PPARg homodimer (NR concentration 180 nM)
Outline: as §1

[16] = system: PXR:RXRa (NR concentration 270 nM, RXRa partner concentration 90 nM)
Outline: as §1

[17] = system: PXR homodimer (NR concentration 270 nM)
Outline: as §1

[18] = system: RARa:RXR (NR concentration 270 nM, RXRa partner concentration 90 nM)
Outline: as §1

[19] = system: RARa homodimer (NR concentration 270 nM)
Outline: as §1

[20] = system: RARb:RXRa (NR concentration 270 nM, RXRa partner concentration 90 nM)
Outline: as §1

Sequence	PBM binding z-score [1]	PBM binding z-score [2]	PBM binding z-score [3]	PBM binding z-score [4]	PBM binding z-score [5]	PBM binding z-score [6]	PBM binding z-score [7]	PBM binding z-score [8]	PBM binding z-score [9]	PBM binding z-score [10]	PBM binding z-score [11]	PBM binding z-score [12]	PBM binding z-score [13]	PBM binding z-score [14]	PBM binding z-score [15]	PBM binding z-score [16]	PBM binding z-score [17]	PBM binding z-score [18]	PBM binding z-score [19]	PBM binding z-score [20]
GCTAGTTGGTCAGTAAAAGGTCACACCCCGGTCG	2.85	4.02	4.42	3.74	0.781	4.19	2.69	4.11	2.14	3.78	0.618	2.91	-0.641	-0.291	3.31	4.6	0.747	5.06	0.952	4.21
AAATGTAGGTTAGCTGGGGTCATTCAGACTAGGC	4.53	5.93	3.17	4.82	0.888	5.67	6.42	5.77	3.31	5.16	7.19	7.11	4.54	3.23	3.17	6.55	4.04	6.04	0.836	3.28
ACTTACGGATCAACGAGGTTATAGCACGCGTATA	0.716	0.914	0.686	1.25	0.594	1.47	0.98	0.564	0.453	0.486	0.402	0.468	0.823	0.952	0.607	1.41	0.695	1.5	1.25	0.645
GCGACTGGGGCATCAGCAAGTTACCATAACTTAA	-0.358	-0.587	-0.708	0.105	-0.805	0.514	0.866	1.08	-0.463	0.387	3.88	2.87	-1.33	-0.593	-0.528	-0.359	-0.789	-0.454	-0.707	0.453
TAGCCAAGGTCATGGGCCAGTATACCACGCGAAC	7.33	5.41	0.809	4.45	0.229	6.11	5.96	6	2.19	4.55	1.56	3.66	0.971	1.48	2.86	4.24	0.572	4.73	0.369	5.36
TGAATCAGGTTATAAGATCAGGGAACGTTGCAAA	0.101	0.162	-0.396	0.0988	-0.425	0.709	0.475	0.863	0.155	0.477	0.57	1.03	1.01	0.775	2.15e-05	-0.146	-0.197	-0.101	0.428	0.25
